Compound activity from PubChem BioAssay.
HT1080 IDH1KD tx – kills HT-1080 cells with IDH1 knockdown | HT-1080 IDH1 knockdown viability, ATP luminescence, 48 h | Potency, µM (doses to about 46.1 µM), hits mostly cytotoxic | actives 2% (n = 360,000)
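In this qHTS, HT-1080 cells depleted of IDH1 are exposed for 48 h at 37 °C to compound titrations. Toxicity is scored from CellTiter-Glo luminescence, with DMSO as full viability and medium alone as none.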
KB-3-1 tox – KB-3-1 parental cell cytotoxicity. Potency, µM (top dose mostly 46.1 µM), usual class: cytotoxic. actives 1.4% (n = 400,000). AID 1347075. KB-3-1 viability, CellTiter-Glo ATP luminescence, 72 h; further: nearly all actives have a fitted effect of over 60% in size
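Multi-concentration cytotoxicity screen in KB-3-1 cells grown in DMEM lacking phenol red with 10% FBS. After 72 h at 37 °C with compound, ATP-dependent luminescence was recorded.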
MCF10A rereplic – DNA re-replication induction in MCF 10a cells; actives 2.9% (n = 350,000); Potency, µM (doses to about 46.1 µM), usual class: activators; MCF 10A DNA re-replication, Hoechst nuclear intensity, 48 h; further: nearly all actives have a fitted effect of over 50% in size
KB-V1 cytotox – kills drug-selected multidrug resistant KB-V1 cells. actives 3.4% (n = 400,000). KB-V1 MDR cells viability, CellTiter-Glo, 72 h. Potency, µM (series often up to 46.1 µM), actives largely listed as cytotoxic. AID 1347076; further: nearly all actives have a fitted effect of over 60% in size
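Luminescent ATP read-out (CellTiter-Glo, 10 min) measures survival of drug-selected KB-V1 MDR cells after 72 h, 37 degrees C compound exposure. Medium: phenol-red-free DMEM, 10% FBS. Values from fitted concentration-response curves.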
HT1080NT lethal – kills 2HG-producing HT-1080-NT fibrosarcoma cells; HT-1080-NT fibrosarcoma viability, CellTiter-Glo ATP luminescence, 48 h; Potency, µM (highest dose often 46.1 µM), actives largely listed as cytotoxic; actives 1.6% (n = 360,000);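 further: NT is the 2HG producing partner of a matched IDH1 knockdown line; nearly all actives have a fitted effect of over 55% in size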
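Luminescent CellTiter-Glo readout after 48 hours of compound exposure at 37 degrees C defined viability of HT-1080-NT cells. Activity was normalized to DMSO wells and cell-free media wells; concentration-response curves were fitted and assigned curve classes.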
SW480 rerep – inducers of DNA re-replication in SW480 colon cancer cells; SW480 DNA re-replication, Hoechst DNA content imaging, 48 h; Potency, µM (titrated, usually from 46.1 µM), most hits filed as activators; actives 1.8% (n = 340,000); AID 624297; further: nearly all actives have a fitted effect of over 55% in size
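First, 250 cells per well were seeded. Next, compound or vehicle (23 nL) was pinned in, plates sat 48 hr at 37 C. Finally Hoechst was added for 40 min before fluorescence scanning.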
Hits are given with their value; . = inactive; ? = inconclusive; / = no result given. This is a sample that favours compounds with a hit; in the whole collection about 8% have one here. The call rests on the fitted dose curve; in most records, active means well fitted curve in the direction sought with a large enough effect; inconclusive means small, poorly fitted or top-dose-only effect, or another doubt; inactive means no such curve, though single readings can be large; an effect the other way counts as inactive or inconclusive.

SMILES	HT1080 IDH1KD tx	KB-3-1 tox	MCF10A rereplic	KB-V1 cytotox	HT1080NT lethal	SW480 rerep
Clc1ccc(CSc2nnc(-c3ccccn3)n2Cc2ccco2)c(Cl)c1	.	?	?	10µM	.	.
O=C(CN1C(=O)/C(=C\c2cccs2)SC1=S)Nc1cccc(C(=O)O)c1	?	.	.	.	?	.
O=C1NC(=Nc2ccccc2)S/C1=C\c1cccn1-c1ccccc1	?	5.2µM	6.5µM	4.6µM	?	6.5µM
O=C1CC(c2cccc([N+](=O)[O-])c2)c2c(ccc3ccccc23)N1 (stereo unspecified)	12µM	?	?	5.8µM	?	?
O=C(Nc1nc2ccc(SC(F)F)cc2s1)c1ccc(NS(=O)(=O)c2ccc(F)c(F)c2)cc1	?	.	18.4µM	?	?	.
CC(C)c1cc2c(cc1S(=O)(=O)O)[C@@]1(C)CCC[C@@](C)(C(=O)O)[C@@H]1CC2	/	/	.	/	/	.
Cc1cccc(-c2ccc3c(c2)C2CC3CCN2C(=O)OCc2ccccc2)c1 (stereo unspecified)	.	.	.	.	.	.
CCOC(=O)c1c(C)c(-c2ccccc2)n(CC(=O)NC(CC)Cc2ccccc2)c1C (stereo unspecified)	/	.	/	.	/	/
CCc1nc2ccc(C(=O)NCc3ccco3)cc2nc1CC	.	.	.	.	.	.
Cc1nn(C)cc1C(=O)Nc1cc(Oc2ccc(Cl)cc2)cc([N+](=O)[O-])c1	.	20.6µM	.	?	.	.
CCOC(=O)N1CCN(C(=O)c2cccc(N3C(=O)NC4CC3(C)Oc3ccc(Cl)cc34)c2)CC1 (stereo unspecified)	7.3µM	?	16µM	.	7.3µM	13µM
COc1ccc(CCNC(=O)c2cc3c(=O)n4cccc(C)c4nc3n(Cc3ccco3)c2=N)cc1OC	.	.	?	.	.	?
OCCCNC(=S)Nc1ccc(Oc2ccccc2)cc1	.	.	.	.	.	.
COc1ccc(C2C=C(c3ccccc3)Nc3nnnn32)cc1 (stereo unspecified)	.	.	.	.	.	.
CC(=O)/C(N=Nc1cccc(C(F)(F)F)c1)=C(\C)O	.	.	.	.	.	.
Cc1nc(-c2ccccc2)sc1C(=O)/C=C/c1ccc(Cl)cc1	.	?	4.1µM	?	.	.
CCOC(=O)C1C(=O)CC(C)(O)C(C(=O)OCC)C1/C=C/c1ccccc1 (stereo unspecified)	.	.	.	18µM	.	.
COc1cc(OC)c2c(-c3cccc(-c4ccc(N(C)C)cc4)c3)cc(=O)oc2c1	1.3µM	2.6µM	?	?	?	4.1µM
CCN(CC)S(=O)(=O)c1ccc(NC2c3ccccc3C(=O)N2Cc2ccco2)cc1 (stereo unspecified)	.	.	.	.	.	.
COc1ccc(S(=O)(=O)N2CCC(C(=O)Nc3ccc4c(c3)OCCO4)CC2)cc1OC	.	.	.	18.4µM	.	.
COC(=O)CNC(c1ccccc1)c1cc(Br)ccc1NC(C)=O (stereo unspecified)	.	.	.	.	.	.
CS(=O)(=O)c1ccc2nc(NC(=O)c3ccc(NS(=O)(=O)c4ccc(F)c(F)c4)cc3)sc2c1	.	.	?	.	.	.
COc1ccc(NC(=O)C[C@H]2C(=O)N(c3ccccc3)C[C@@H]2Cc2ccccc2)cc1	.	.	/	15µM	.	/
O=C1C[C@H]2C=CCc3cccc(c32)CN1Cc1ccc(Cl)cc1	/	.	/	18.4µM	/	/
COCCN(C(=S)Nc1c(C)cccc1C)C(C)c1cccs1 (stereo unspecified)	.	.	.	?	.	.
SMILES	HT1080 IDH1KD tx	KB-3-1 tox	MCF10A rereplic	KB-V1 cytotox	HT1080NT lethal	SW480 rerep
O=C(CCn1c(=O)[nH]c2ccsc2c1=O)N(CCc1ccccc1)Cc1ccccc1	.	?	.	21µM	.	.
O=C(C1CN(C(=O)c2cc3cc(Cl)ccc3o2)c2ccccc2O1)N1CCCCC1 (stereo unspecified)	.	?	?	21µM	.	.
Cc1ccc2cc(CN(CCCN3CCOCC3)C(c3nnnn3Cc3ccco3)C(C)C)c(=O)[nH]c2c1C (stereo unspecified)	?	.	?	.	.	20.6µM
Cc1ccc(NC(=O)c2ccc([N+](=O)[O-])o2)cc1S(=O)(=O)N1CCOCC1	6.5µM	?	2.1µM	?	?	1.5µM
Cc1csc(Sc2ccc([N+](=O)[O-])cc2C(=O)OCC(=O)NC2CCCC(C)C2C)n1 (stereo unspecified)	.	.	17.8µM	.	.	?
Cc1cc(N2C(=O)C(O)=C(C(=O)c3cc4ccccc4o3)C2c2cccc(Cl)c2)no1 (stereo unspecified)	.	.	?	.	.	?
c1cc2c(cc1CN1CCN(C3CCCCCC3)CC1)OCO2	.	.	.	.	.	.
O=CN1CCN(C(=O)C(=O)c2cn(CC(=O)N3CCCCC3)c3ccccc23)CC1	.	.	.	.	.	?
CCN(Cc1ccccc1)S(=O)(=O)c1ccc(C(=O)N(CCCN(C)C)c2nc3c(F)cccc3s2)cc1	.	.	?	.	.	?
O=C1OCCN1C(=O)[C@H]1[C@H](c2ccc(Cl)cc2)C(c2ccccc2)=NN1c1ccccc1	.	.	?	.	.	?
Cc1cc(C)nc(/N=C(\N)Nc2cccc(OCc3ccccc3)c2)n1	?	?	13µM	5.8µM	?	?
COc1ccc(C(=O)NC(=S)Nc2cccc(S(=O)(=O)N3CCOCC3)c2)cc1	13µM	5.8µM	16µM	5.2µM	15µM	?
O=C(CS(=O)(=O)c1c[nH]c2ccccc12)Nc1ccc2c(c1)OCCO2	.	.	.	.	.	.
NC(=O)CSc1nnc(NC(=O)C2CC(=O)N(c3ccc(F)cc3)C2)s1 (stereo unspecified)	.	.	.	.	.	.
COc1ccc(CCNC(=O)c2ccc(CN3CCC(Cc4ccccc4)CC3)cc2)cc1	.	.	.	9.2µM	.	.
CN(C)CCCCOc1ccc(F)cc1	.	.	.	.	.	.
COc1ccccc1C(=O)COC(=O)c1ccccc1OCC(=O)Nc1ccc(SC(F)F)cc1	.	.	.	.	.	.
Cc1ccc(NC(=O)CCCSc2nc3ccccc3[nH]2)cc1	.	.	.	?	.	.
COC(=O)Nc1nc2ccc(C(=O)c3ccccc3)cc2[nH]1	/	/	?	/	/	0.286µM
Cc1cc(SCC(=O)c2cccs2)nc2c(C)cccc12	.	.	?	?	.	.
Cc1cc(C(=O)N2CCCC(N3CCN(Cc4ccc5c(c4)OCO5)CC3)C2)n[nH]1 (stereo unspecified)	.	.	.	.	.	.
COc1ccc(NC(=O)c2cc(-c3ccc(C)o3)nc3ccccc23)cc1OC	?	?	.	16µM	?	.
CC(=O)c1cccc(NC(=O)c2noc3c2CCc2ccccc2-3)c1	.	.	?	.	.	.
O=[N+]([O-])c1ccc(N2N=C(c3ccco3)CC2c2ccccc2)cc1 (stereo unspecified)	.	.	8.2µM	.	.	?
CN(Cc1ccccc1)C(=O)c1ccc(NC(=O)Cc2ccc(NC(=O)C3CCN(C(=O)c4ccccc4)CC3)cc2)cc1	.	.	?	.	.	.
CCn1c2ccccc2c2cc(NC(=O)CSc3nnc(-c4cccc(F)c4)o3)ccc21	?	7.31µM	5.17µM	11.6µM	13µM	?
CCCNC(=O)C1CC(=O)N(c2ccc(OCc3ccc(F)cc3)cc2)C1 (stereo unspecified)	.	.	0.65µM	.	.	.
CC(=O)Nc1ccc(C(C#N)=Cc2ccc(N(C)CCC#N)cc2)cc1	.	.	/	?	.	/
COCCn1c(SCC(=O)Nc2sc(C)c(C)c2C#N)nnc1-c1ccc(OC)cc1	.	.	.	9.2µM	.	.
COc1ccc(-c2nc(NC(=O)c3cc(C(C)(C)C)nn3C)sc2C)cc1	?	.	15µM	2.3µM	16µM	16µM
